In PubChem BioAssay (NCATS):
Values joined by “and” are separate entries in the source; they are usually repeats but may differ in a detail not shown here. Equal values may be shown once. Inconclusive results are not listed. Active and inactive are the calls of the source. Unless noted, calls follow the shape of the dose curve; as a rule, active = well fitted curve in the direction sought with a large enough effect; inconclusive = small, poorly fitted or top-dose-only effect, or another doubt; inactive = no such curve, though single readings can be large; an effect the other way counts as inactive or inconclusive.

Columns and labels:
[1] = qHTS profiling of the MIPE4 collection as inhibitors of Plasmodium falciparum (3D7) proliferation (AID 743344; call rule not given here;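 also: scaled between DMSO vehicle wells and 0.29 µM artemisinin as full inhibition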); conditions: P. falciparum 3D7 in erythrocytes, SYBR Green DNA fluorescence, 72 h; at 28.5 µM unless noted
In short: (§1)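 Parasite DNA was quantified by SYBR Green I fluorescence (ex 485, em 535 nm) after overnight lysis in saponin/Triton buffer at room temperature. Cultures at 0.3% parasitemia and 2.5% hematocrit were first exposed to compound for 72 h at 37 C; signals were normalised to artemisinin (0.29 uM) and vehicle wells.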

[2] = qHTS profiling of the MIPE4 collection as inhibitors of Plasmodium falciparum (DD2) proliferation (AID 743345; call rule not given here); conditions: P. falciparum Dd2 in erythrocytes, SYBR Green DNA, 72 h; at 28.5 µM unless noted
In short: as §1

[3] = qHTS profiling of the MIPE4 collection as inhibitors of Plasmodium falciparum (DD2) proliferation (Rep 2) (AID 743346; call rule not given here); conditions: P. falciparum Dd2 in erythrocytes, SYBR Green DNA, 72 h; at 28.5 µM unless noted
In short: as §1

[4] = qHTS profiling of the MIPE4 collection as inhibitors of Plasmodium falciparum (HB3) proliferation (AID 743347; call rule not given here;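 also: plate controls were DMSO vehicle wells for no effect and artemisinin wells for full effect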); conditions: P. falciparum HB3 in erythrocytes, SYBR Green DNA, 72 h; at 28.5 µM unless noted
In short: as §1

[5] = High-throughput drug toxicity screening in the BPDCN cell line Cal-1 (AID 1224825; call rule not given here); conditions: Cal-1 BPDCN cell viability, qHTS; at 45.8 µM (top of the series) unless noted
In short: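 Viability of the BPDCN line Cal-1 is measured as ATP-based luminescence (CellTiter-Glo) following 48 h incubation with compounds. Percent activity uses DMSO-treated wells as 100% and 9.2 uM bortezomib as 0%.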

[6] = qHTS assay for measurement of the activity of small molecule inhibitors on Zika virus induced Caspase-3 activity in human iPSC derived neural progenitor cells (hNPCs) (AID 1224857); also: % of control where 0% means no effect; nearly all actives have a fitted effect of over 65% in size
In short: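 After overnight (16–20 h) culture at 350 cells/well, hNPCs get compound, then ZIKV 2 FFU/cell one hour later. Six hours on, Caspase-Glo 3/7 is added and luminescence measured.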

[7] = qHTS assay for measurement of the activity of small molecule inhibitors on Zika virus induced Caspase-3 activity in human astrocytoma cells (AID 1224859);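 also: plate controls were ZIKV-infected untreated cells for no effect and uninfected cells for full effect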
In short: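 Inhibition of Zika-induced caspase-3/7 activity: SNB-19 cells, 1 h compound pretreatment, ZIKV 2 FFU/cell for 6 h at 37 C, Caspase-Glo luminescence read-out.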

[8] = qHTS Screen of the MIPE 4.0 Collection Against Ewings Sarcoma (RDES) (AID 1259252); also: potency is read from the fitted curve at half-maximal effect; nearly all actives have a fitted effect of over 35% in size
In short: (§2)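 Compound titrations go onto adherent log-phase cells 4 h after seeding, incubate 48 h at 37C, then CellTiter-Glo luminescence reports viability relative to DMSO and cell-free controls.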

[9] = qHTS Screen of the MIPE 4.0 Collection Against Ewings Sarcoma (TC71) (AID 1259253); also: nearly all actives have a fitted effect of over 40% in size; also: potency is read from the fitted curve at half-maximal effect
In short: as §2

[10] = qHTS Screen of the MIPE 4.0 Collection Against Ewings Sarcoma (EW8) (AID 1259255); also: nearly all actives have a fitted effect of over 35% in size; also: potency is read from the fitted curve at half-maximal effect;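 as to viability: 100% = DMSO-treated cells and 0% = medium-only wells without cells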
In short: as §2

[11] = qHTS Screen of the MIPE 4.0 Collection Against Ewings Sarcoma (TC32) (AID 1259256); also: potency is read from the fitted curve at half-maximal effect; nearly all actives have a fitted effect of over 45% in size
In short: as §2

[12] = qHTS profiling for inhibitors of Plasmodium falciparum (3D7) proliferation (AID 743322);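 also: infected erythrocytes exposed to compound for 72 h before lysis; 100% = DMSO vehicle wells and 0% = 0.29 µM artemisinin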; conditions: P. falciparum 3D7 proliferation; at 28.7 µM (top of the series)
In short: as §1

[13] = qHTS profiling for inhibitors of Plasmodium falciparum (DD2) proliferation (AID 743323; call rule not given here); conditions: lower = more inhibition; at 28.7 µM (top of the series)
In short: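 Parasite DNA quantified by SYBR Green fluorescence (ex 485, em 535 nm) after saponin/Triton lysis and overnight dark incubation. Cultures: 0.3% parasitemia, 2.5% hematocrit, 72 h, 37 C; data scaled between DMSO and 0.29 uM artemisinin.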

[14] = qHTS profiling for inhibitors of Plasmodium falciparum (HB3) proliferation (AID 743324); conditions: Plasmodium falciparum HB3 blood-stage proliferation; at 28.7 µM (top of the series);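 also: 100% = DMSO vehicle wells and 0% = artemisinin-treated control wells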
In short: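 SYBR Green fluorescence (485 ex/535 em) of lysed cultures, incubated overnight at room temperature in the dark, quantifies parasite DNA. Infected erythrocytes at 0.3% parasitemia and 2.5% hematocrit were exposed 72 h; values normalized to DMSO and 0.29 uM artemisinin controls.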

[15] = Identifying Small Molecule Inhibitors of Pancreatic Cancer Stem Cells (SN12C, Adherent) (AID 1259358);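 also: potency is read from the fitted curve at half-maximal effect; cell survival measured after 48 h of compound exposure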
In short: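 Viability is scored by CellTiter-Glo luminescence 48 h after dosing, expressed as percent activity against vehicle and no-cell references. Spheroid formats rely on cells cultured 14 days in stem cell media beforehand.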

SMILES | parasite growth, % of DMSO control [1] [%] | parasite growth remaining, % of DMSO control (lower = more inhibition) [2] [%] | parasite growth, % of control (lower = inhibition) [3] [%] | growth, % of control [4] [%] | viability (% of control) [5] [%] | Potency [6] | Potency [7] | Potency [8] | Potency [9] | Potency [10] | Potency [11] | remaining parasite growth % (stronger effect = lower value) [12] | activity, percent of control [13] | remaining proliferation (% of control), lower = more inhibition [14] | Potency [15]
CNC(=O)c1ccc(N2C(=S)N(c3cnc(C#N)c(C(F)(F)F)c3)C(=O)C23CCC3)cc1F | 41 | 79.8 | 39 | 41.2 | 3.32 | inactive | inactive | 1.18 µM (active) | 2.96 µM (active) | 8.33 µM (active) | 8.33 µM (active) | – | – | – | –
Cn1c2ccccc2c2c3c(c4c5ccccc5n(CCC#N)c4c21)CNC3=O | – | 7.7 | 30.7 | 54.6 | – | inactive | inactive | 0.935 µM (active) | 1.18 µM (active) | 8.33 µM (active) | 4.69 µM (active) | – | – | – | –
Nc1nc(NCCNc2ncc(-n3ccnc3)c(-c3ccc(Cl)cc3Cl)n2)ccc1[N+](=O)[O-] | – | 80 | – | 4.45 | 4.88 | inactive | – | 0.833 µM (active) | inactive | inactive | 9.35 µM (active) | – | – | – | –
NC1(Cc2ccc(Cl)cc2)CCN(c2ncnc3[nH]ccc23)CC1 | – | 31.6 | 23.9 | 5.59 | 22.9 | inactive | inactive | 16.6 µM (active) | 18.7 µM (active) | 16.6 µM (active) | 16.6 µM (active) | – | – | – | –
C[C@@H](Oc1cc(-c2cnn(C3CCNCC3)c2)cnc1N)c1c(Cl)ccc(F)c1Cl | 5.26 | 5.84 | 10.7 | 2.36 | 3.63 | inactive | inactive | 16.6 µM (active) | 14.8 µM (active) | 10.5 µM (active) | 4.18 µM (active) | -1.04% | 1.46% | -2.16% | 18.7 µM (active)
COC(=O)Nc1nc2ccc(C(=O)c3ccc(F)cc3)cc2[nH]1 | – | – | 69.2 | 61.7 | 25 | inactive | inactive | 0.743 µM (active) | 1.05 µM (active) | 0.662 µM (active) | 0.372 µM (active) | – | – | – | –
Cc1cc(CN2CCN(c3c(Br)cnc4nc(-c5ccc(N6CCN(C)CC6)cc5)[nH]c34)CC2)no1 | 15.7 | – | 25.8 | 4.61 | 2.79 | inactive | inactive | 14.8 µM (active) | 18.7 µM (active) | 0.935 µM (active) | 1.18 µM (active) | – | – | – | –
CCN(CC)CCNC(=O)c1ccc2nc(-c3ccccc3)c(-c3ccc(CN4CCC(n5c(=O)[nH]c6ccccc65)CC4)cc3)nc2c1 | 4.56 | 5.78 | 19.4 | 8.22 | 0.965 | inactive | inactive | 23.5 µM (active) | 23.5 µM (active) | 16.6 µM (active) | 18.7 µM (active) | – | – | – | –
Nc1ccccc1NC(=O)c1ccc(CNc2nccc(-c3cccnc3)n2)cc1 | – | 7.08 | – | 2.52 | 5.36 | inactive | inactive | 1.32 µM (active) | 1.05 µM (active) | 1.05 µM (active) | 0.935 µM (active) | -1.31% | 0.67% | – | –
O=C(Nc1cn[nH]c1-c1nc2ccc(CN3CCOCC3)cc2[nH]1)NC1CC1 | 5.31 | 12.9 | 8.07 | 4.19 | 3.55 | inactive | – | 3.72 µM (active) | 7.43 µM (active) | 0.0332 µM (active) | 0.0662 µM (active) | – | – | – | –
COc1cc2c(cc1-c1c(C)noc1C)ncc1[nH]c(=O)n([C@H](C)c3ccccn3)c12 | 67.1 | 97.3 | 86.2 | 74.1 | 7.22 | – | – | 6.62 µM (active) | 4.69 µM (active) | 18.7 µM (active) | 4.69 µM (active) | – | – | – | –
c1nc2nc(Nc3ccc(N4CCOCC4)cc3)nc(NC3CCCCC3)c2[nH]1 | 12.6 | 31.3 | 10.2 | 4.57 | 8.54 | inactive | inactive | 14.8 µM (active) | 2.64 µM (active) | 2.35 µM (active) | 1.87 µM (active) | 4.62% | 13.5% | -0.173% | –
O=C(NCCCNc1nc(Nc2cccc(NC(=O)N3CCCC3)c2)ncc1I)c1cccs1 | 6.21 | 12.5 | – | 4.4 | 2.96 | inactive | inactive | 13.2 µM (active) | 16.6 µM (active) | 1.87 µM (active) | 2.35 µM (active) | 2.01% and 8.72% | 5.54% and 10.1% | 1.48% and 5.6% | –
CC(C)(C)OC(=O)Nc1ccc(-c2cc(C(=O)NCCCCCCC(=O)NO)no2)cc1 | – | 6.42 | 12.7 | 3.96 | 3.94 | inactive | inactive | 2.09 µM (active) | 2.96 µM (active) | 1.32 µM (active) | 1.66 µM (active) | -1.38% | -0.213% | 0.579% | 26.4 µM (active)
CNC(=O)c1c(F)cccc1Nc1nc(Nc2cc3c(cc2OC)CCN3C(=O)CN(C)C)nc2[nH]ccc12 | 3.51 | 6.69 | 6.76 | 2.27 | 2.8 | – | – | 20.9 µM (active) | 20.9 µM (active) | 7.43 µM (active) | 1.32 µM (active) | – | – | – | –
